# Measured values published in ChEMBL document CHEMBL4513146, “CO-ADD screening of Karazin Kharkiv National University (Ukraine) compounds”.
# Entries with a potency or affinity are not part of this list.
# Test system: Klebsiella pneumoniae
# Conditions: Concentration 32 ug.mL-1;; ASSAY_TEST Inhibition of Bacterial Growth; detection method Absorption (OD600); MEDIA CAMHB; plate type 384well; NBS; CORNING #3640; time 18 hr
row,Structure (SMILES),Inhibition
1,Cc1cc(C)c(NC(=O)CSc2nnc3ccc(C(=O)Nc4cccc(F)c4)cn23)c(C)c1,4.12%
2,CCOC(=O)N1CCN(C(=O)CCc2nnc3c4cc(-c5ccccc5)nn4ccn23)CC1,14.35%
3,COc1ccc(NC(=O)Cn2c(=O)c3nnc(C)n3c3ccccc32)cc1Cl,11.31%
4,CCc1ccccc1NC(=O)Cn1c(=O)c2nnc(C(C)C)n2c2ccccc21,-2.33%
5,Cc1cccc(C)c1NC(=O)Cn1nc2c3cc(-c4ccc(Cl)cc4)nn3ccn2c1=O,6.6%
6,COC(=O)c1ccc(NC(=O)Cn2nc3c4cc(-c5ccc(F)cc5)nn4ccn3c2=O)cc1,11.64%
7,COc1ccc(-c2nc(CSc3nc4ccccc4n4c(C(C)C)nnc34)c(C)o2)cc1,4.67%
8,CCc1nnc2c(SCC(=O)Nc3cc(Cl)ccc3C)nc3ccccc3n12,15.39%
9,O=C(Cn1nc2c(N3CCOCC3)nc3ccccc3n2c1=O)NCc1ccccc1Cl,-0.61%
10,CCc1nnc2c(S(=O)(=O)N(Cc3ccccc3C)c3ccc(C(C)C)cc3)cccn12,3.73%
11,Cc1ccc(-c2cc3c4nn(CC(=O)Nc5ccccc5C)c(=O)n4ccn3n2)cc1C,7.72%
12,CC(C)c1nnc2c(=O)n(CC(=O)Nc3ccc(C#N)cc3)c3ccccc3n12,6.44%
13,CC(C)CCn1c(=O)c2ccc(C(=O)NC3CCCCC3)cc2n2c(=O)n(CC#N)nc12,4.36%
14,Cc1cc2nn(CC(=O)Nc3ccc(F)cc3Cl)c(=O)n2c(Nc2ccc(F)cc2)n1,8.79%
15,Cc1ccc(CNC(=O)Cn2nc3c(N4CCN(c5ccccc5C)CC4)nccn3c2=O)cc1,0.81%
16,CC(=O)c1ccc(NC(=O)Cn2nc3ccc(Sc4ccccc4)nn3c2=O)cc1,-6.33%
17,COc1cccc(CNC(=O)CSc2nnc3ccc(C(=O)Nc4cccc(F)c4)cn23)c1,-3.24%
18,COc1ccccc1-n1ccn2c(=O)n(Cc3ccc(F)cc3Cl)nc2c1=O,1.73%
19,Cc1ccc(NC(=O)Cn2nc3c4cc(-c5ccc(C)c(C)c5)nn4ccn3c2=O)cc1,12.57%
20,Cc1nnc2c(S(=O)(=O)N(Cc3ccccc3)c3ccc(C(C)C)cc3)cccn12,8.51%
21,CCc1nnc2c(=O)n(CC(=O)Nc3ccc(NC(C)=O)cc3)c3ccccc3n12,5.97%
22,O=c1c2sccc2n2c(=O)n(Cc3cccc(C(F)(F)F)c3)nc2n1Cc1cccs1,15.22%
23,CC(=O)c1ccc(NC(=O)Cn2nc3c4cc(-c5ccc(Cl)cc5)nn4ccn3c2=O)cc1,16.61%
24,COc1ccc(Cl)cc1NC(=O)CSc1nnc2c(=O)n(-c3ccccc3)ccn12,11.41%
25,CSc1cccc(NC(=O)Cn2nc3ccc(SC(C)(C)C)nn3c2=O)c1,7.55%

# Test system: Candida albicans
# Conditions: Concentration 32 ug.mL-1; ASSAY_TEST Inhibition of Fungal Growth; detection method Absorption (OD530)
row,Structure (SMILES),Inhibition
1,CCc1nnc2c(=O)n(CC(=O)Nc3cccc(C#N)c3)c3ccccc3n12,5.47%
2,COc1ccc(NC(=O)Cn2nc3c4cc(-c5ccc(C)c(C)c5)nn4ccn3c2=O)cc1,19.37%
3,Cc1nnc2c(=S)[nH]c3ccccc3n12,-0.01%
4,COc1cccc(-n2ccn3c(SCC(=O)c4ccc(OC)c(OC)c4)nnc3c2=O)c1,4.83%
5,COc1ccc(OC)c(NC(=O)Cn2nc3c4cc(-c5ccc(F)cc5)nn4ccn3c2=O)c1,3.04%
6,CCc1ccc(NC(=O)Cn2nc3cc(C)nc(Nc4ccc(F)c(C)c4)n3c2=O)cc1,8.83%
7,CC(C)c1nnc2c(=O)n(CC(=O)Nc3ccc4c(c3)OCO4)c3ccccc3n12,6.2%
8,CC(C)c1nnc2c(=O)n(CC(=O)Nc3cc(Cl)ccc3Cl)c3ccccc3n12,3.43%
9,CCOC(=O)c1cccc(NC(=O)Cn2nc3c(Oc4cccc(C)c4C)nccn3c2=O)c1,-0.11%
10,COc1ccccc1N1CCN(C(=O)Cn2nc3c(Sc4cccc(C)c4)nccn3c2=O)CC1,2.52%
11,CCCCN(C)c1ccc2nnc(CCc3nc(-c4cc(OC)cc(OC)c4)no3)n2n1,9.61%
12,COc1ccc(CNC(=O)Cn2nc3c4cc(-c5ccc(C)c(C)c5)nn4ccn3c2=O)cc1,11.15%
13,O=S(=O)(c1ccc2nncn2c1)N(Cc1cc(F)cc(F)c1)c1ccccc1,-0.85%
14,Cc1ccc(-c2cc3c4nn(CC(=O)Nc5ccc(F)cc5Cl)c(=O)n4ccn3n2)cc1,1.88%
15,Cc1cc(C)c(NC(=O)CSc2nnc3ccc(C(=O)Nc4cccc(F)c4)cn23)c(C)c1,1.89%
16,CCOC(=O)N1CCN(C(=O)CCc2nnc3c4cc(-c5ccccc5)nn4ccn23)CC1,1.03%
17,COc1ccc(NC(=O)Cn2c(=O)c3nnc(C)n3c3ccccc32)cc1Cl,0.53%
18,CCc1ccccc1NC(=O)Cn1c(=O)c2nnc(C(C)C)n2c2ccccc21,1.4%
19,Cc1cccc(C)c1NC(=O)Cn1nc2c3cc(-c4ccc(Cl)cc4)nn3ccn2c1=O,-0.5%
20,COC(=O)c1ccc(NC(=O)Cn2nc3c4cc(-c5ccc(F)cc5)nn4ccn3c2=O)cc1,3.5%

row,Structure (SMILES),Inhibition
1,COc1ccc(-c2nc(CSc3nc4ccccc4n4c(C(C)C)nnc34)c(C)o2)cc1,2.32%
2,CCc1nnc2c(SCC(=O)Nc3cc(Cl)ccc3C)nc3ccccc3n12,3.09%
3,O=C(Cn1nc2c(N3CCOCC3)nc3ccccc3n2c1=O)NCc1ccccc1Cl,6.61%
4,CCc1nnc2c(S(=O)(=O)N(Cc3ccccc3C)c3ccc(C(C)C)cc3)cccn12,21.84%
5,Cc1ccc(-c2cc3c4nn(CC(=O)Nc5ccccc5C)c(=O)n4ccn3n2)cc1C,19.26%
6,CC(C)c1nnc2c(=O)n(CC(=O)Nc3ccc(C#N)cc3)c3ccccc3n12,0.24%
7,CC(C)CCn1c(=O)c2ccc(C(=O)NC3CCCCC3)cc2n2c(=O)n(CC#N)nc12,4.75%
8,Cc1cc2nn(CC(=O)Nc3ccc(F)cc3Cl)c(=O)n2c(Nc2ccc(F)cc2)n1,8.11%
9,Cc1ccc(CNC(=O)Cn2nc3c(N4CCN(c5ccccc5C)CC4)nccn3c2=O)cc1,26.17%
10,CC(=O)c1ccc(NC(=O)Cn2nc3ccc(Sc4ccccc4)nn3c2=O)cc1,15.65%
11,COc1cccc(CNC(=O)CSc2nnc3ccc(C(=O)Nc4cccc(F)c4)cn23)c1,0.25%
12,COc1ccccc1-n1ccn2c(=O)n(Cc3ccc(F)cc3Cl)nc2c1=O,3.67%
13,Cc1ccc(NC(=O)Cn2nc3c4cc(-c5ccc(C)c(C)c5)nn4ccn3c2=O)cc1,8.44%
14,Cc1nnc2c(S(=O)(=O)N(Cc3ccccc3)c3ccc(C(C)C)cc3)cccn12,-1.81%
15,CCc1nnc2c(=O)n(CC(=O)Nc3ccc(NC(C)=O)cc3)c3ccccc3n12,5.77%
16,O=c1c2sccc2n2c(=O)n(Cc3cccc(C(F)(F)F)c3)nc2n1Cc1cccs1,35.9%
17,CC(=O)c1ccc(NC(=O)Cn2nc3c4cc(-c5ccc(Cl)cc5)nn4ccn3c2=O)cc1,29.09%
18,COc1ccc(Cl)cc1NC(=O)CSc1nnc2c(=O)n(-c3ccccc3)ccn12,3.46%
19,CSc1cccc(NC(=O)Cn2nc3ccc(SC(C)(C)C)nn3c2=O)c1,2.25%
